Data taken from PubChem BioAssay (Tox21).
Inconclusive results are not listed. Active and inactive are the calls of the source. Unless noted, the call rests on the fitted dose curve; in most records, active means well fitted curve in the direction sought with a large enough effect in the repeat runs; inconclusive means weak or mixed curves; inactive means no such curve, though single readings can be large; an effect the other way counts as inactive or inconclusive.

How the values were obtained:
[1] = qHTS assay to identify small molecule antagonists of the thyroid receptor (TR) signaling pathway - cell viability counter screen (AID 743064); further: nearly all actives have a fitted effect of over 50% in size
Procedure, shortened: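 CellTiter-Fluor readout, 30 min at 37 °C/5% CO2, following 23.5 h incubation of GH3.TRE-Luc cells with test compound and 1 nM T3 (final).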

[2] = qHTS assay to identify small molecule antagonists of the thyroid receptor (TR) signaling pathway (AID 743065); further: nearly all actives have a fitted effect of over 55% in size; further: potency means the concentration at half of the fitted maximal effect; on activity, negative = inhibition: series mostly up to about 70 µM
Procedure, shortened: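 Antagonism measured as loss of luciferase signal in GH3 cells stably carrying a TRE-luciferase reporter, co-treated with compound and T3 (1 nM final) for 23.5 h at 37 C. Viability was read in the same well by CellTiter-Fluor.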

[3] = test system: thyroid hormone receptor (rat, GH3 cells); assay: qHTS assay to identify small molecule agonists of the thyroid receptor (TR) signaling pathway (AID 743066; calls by dose curve)
[4] = qHTS assay to identify small molecule antagonists of the estrogen receptor alpha (ER-alpha) signaling pathway - cell viability counter screen (AID 743074; calls by dose curve;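 further: HEK293 cells carrying ER-alpha-UAS-bla reporter stimulated with 17beta-estradiol; nearly all actives have a fitted effect of over 45% in size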)
[5] = qHTS assay to identify small molecule antagonists of the estrogen receptor alpha (ER-alpha) signaling pathway using the BG1 cell line - cell viability counter screen (AID 743081);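 further: compound given together with 17beta-estradiol as the ER stimulus; series mostly up to about 70 µM; nearly all actives have a fitted effect of over 45% in size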
[6] = target: Aromatase (Homo sapiens) (UniProt P11511); assay: qHTS assay to identify aromatase inhibitors (AID 743083); further: series mostly up to about 70 µM; nearly all actives have a fitted effect of over 55% in size
[7] = target: Estrogen receptor (Homo sapiens) (UniProt P03372); assay: qHTS assay to identify small molecule antagonists of the estrogen receptor alpha (ER-alpha) signaling pathway (AID 743069; active means well fitted curve in the direction sought with a large enough effect in the signal ratio in the repeat runs, not every such curve was filed as active; the % refers to the signal ratio)
Procedure, shortened: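 ER-alpha-UAS-bla GripTite HEK293 line; 2% charcoal-stripped FBS overnight; plated, 4 hr 37C/5% CO2; cpd in DMSO + 17beta-estradiol, 18 hr 37C; LiveBLAzer B/G FRET substrate 2 hr RT; fluorescence intensity.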

[8] = target: Estrogen receptor (Homo sapiens) (UniProt P03372); assay: qHTS assay to identify small molecule agonists of the estrogen receptor alpha (ER-alpha) signaling pathway (AID 743075; calls by dose curve;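 further: HEK293 GripTite cells with ER-alpha and UAS-driven beta-lactamase reporter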)
[9] = target: Estrogen receptor (Homo sapiens) (UniProt P03372); assay: qHTS assay to identify small molecule agonists of the estrogen receptor alpha (ER-alpha) signaling pathway using the BG1 cell line (AID 743079); further: nearly all actives have a fitted effect of over 20% in size
[10] = qHTS assay to identify small molecule antagonists of the estrogen receptor alpha (ER-alpha) signaling pathway using the BG1 cell line (AID 743080; calls by dose curve;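 further: BG1 cells stimulated with 17beta-estradiol alongside compound; series mostly up to about 70 µM; nearly all actives have a fitted effect of over 25% in size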)
Procedure, shortened: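 Luciferase inhibition measured with ONE-Glo after 30 min at RT in BG1Luc4E2 cells given test compounds and 17beta-estradiol for 21.5 h at 37 C; CellTiter-Fluor viability read in the same wells beforehand.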
On the % scale 0 is the no-effect control and ±100 the full control effect.

Estrogen receptor (Homo sapiens), sequence (P03372 whole entry, looked up): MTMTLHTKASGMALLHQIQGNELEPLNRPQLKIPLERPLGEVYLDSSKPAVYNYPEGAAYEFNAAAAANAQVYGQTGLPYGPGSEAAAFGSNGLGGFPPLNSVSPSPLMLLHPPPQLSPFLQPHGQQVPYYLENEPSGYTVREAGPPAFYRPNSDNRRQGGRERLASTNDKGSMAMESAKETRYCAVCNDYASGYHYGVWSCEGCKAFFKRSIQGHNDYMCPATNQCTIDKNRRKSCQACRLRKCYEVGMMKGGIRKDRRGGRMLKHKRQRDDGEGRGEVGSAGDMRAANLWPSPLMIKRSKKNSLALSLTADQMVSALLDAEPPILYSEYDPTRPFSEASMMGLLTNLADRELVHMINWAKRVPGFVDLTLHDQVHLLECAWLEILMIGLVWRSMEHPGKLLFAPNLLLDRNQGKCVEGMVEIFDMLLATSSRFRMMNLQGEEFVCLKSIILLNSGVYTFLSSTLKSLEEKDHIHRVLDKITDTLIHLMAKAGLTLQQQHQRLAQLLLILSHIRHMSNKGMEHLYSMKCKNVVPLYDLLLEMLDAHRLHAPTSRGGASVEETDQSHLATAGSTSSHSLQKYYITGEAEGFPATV
Aromatase (Homo sapiens), sequence (P11511 whole entry, looked up): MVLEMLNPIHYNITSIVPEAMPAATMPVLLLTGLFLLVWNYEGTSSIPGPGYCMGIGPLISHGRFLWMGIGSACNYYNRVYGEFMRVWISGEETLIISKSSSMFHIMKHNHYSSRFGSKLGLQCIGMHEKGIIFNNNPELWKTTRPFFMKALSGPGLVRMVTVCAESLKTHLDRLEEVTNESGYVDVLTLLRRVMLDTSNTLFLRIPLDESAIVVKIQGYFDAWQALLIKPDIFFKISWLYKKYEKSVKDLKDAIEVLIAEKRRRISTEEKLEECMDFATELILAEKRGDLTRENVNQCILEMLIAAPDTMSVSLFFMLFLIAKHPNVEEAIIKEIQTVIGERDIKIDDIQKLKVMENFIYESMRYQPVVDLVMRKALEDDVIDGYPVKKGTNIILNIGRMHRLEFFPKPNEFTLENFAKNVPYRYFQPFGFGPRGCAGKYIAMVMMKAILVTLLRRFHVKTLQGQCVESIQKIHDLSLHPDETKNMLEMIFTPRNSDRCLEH

C#CC(O)CCCCC (stereo not given)
inactive: Potency [1] | Potency [2] | Potency [3] | outcome [4] | outcome [5] | Potency [6]

NC(=S)Nc1cccc2ccccc12
inactive: activity change, negative = cytotoxic [1] -2.02% [at 8.44 µM] | activity, negative = inhibition [2] -4.6% [at 8.44 µM] | activation [3] 0.336% [at 8.08 µM] | activity, negative = cytotoxicity [4] 13.6% [at 6.72 µM] | activity change, negative = cytotoxicity [5] -0.944% [at 8.47 µM] | activity, negative = inhibition [6] 16.7% [at 8.47 µM]

C=C(C)[C@@H]1CCC2=CC(=O)C[C@@H](C)[C@]2(C)C1
inactive: Potency [1] | Potency [3] | Potency [7] | outcome [4] | Potency [8] | Potency [9] | outcome [5]

COc1cc(O)cc(O)c1
inactive: Potency [1] | Potency [2] | Potency [3] | outcome [4] | outcome [5] | Potency [6]

Cn1cnc2c(=O)[nH]c(N)nc21
inactive: Potency [1] | Potency [2] | Potency [3] | outcome [5] | Potency [6]

COC(=O)[C@H]1[C@H]2C[C@@H]3c4[nH]c5cc(OC)ccc5c4CCN3C[C@H]2C[C@@H](OC(=O)COc2ccc(OC)cc2)[C@@H]1OC
inactive: Potency [1] | outcome [4] | Potency [8] | Potency [9] | Potency [10] | outcome [5] | Potency [6]
active: Potency [2] 23.7 µM

Cc1nccn1CC1CCc2c(c3ccccc3n2C)C1=O (stereo not given)
inactive: Potency [1] | Potency [3] | Potency [7] | outcome [4] | Potency [8] | Potency [9] | Potency [10] | outcome [5] | Potency [6]

C[C@H]1O[C@@H](n2cc(F)c(=O)[nH]c2=O)[C@H](O)[C@@H]1O
inactive: Potency [1] | Potency [2] | Potency [3] | outcome [4] | outcome [5] | Potency [6]

N[C@@H](CS)C(=O)O
inactive: Potency [1] | Potency [2] | Potency [3] | outcome [4] | outcome [5] | Potency [6]

C=C(C)C(=O)NCCCN(C)C
inactive: Potency [1] | Potency [2] | outcome [4] | outcome [5] | Potency [6]

FC(F)(F)C(F)(F)C(F)(F)C(F)(F)C(F)(F)C(F)(F)C(F)(F)C(F)(F)C(F)(F)C(F)(F)F
inactive: activity change, negative = cytotoxic [1] 12.8% [at 8.44 µM] | activity, negative = inhibition [2] 5.14% [at 8.44 µM] | activation [3] 0.424% [at 8.08 µM] | activity, negative = cytotoxicity [4] -10% [at 6.72 µM] | activity change, negative = cytotoxicity [5] 7.45% [at 8.47 µM] | activity, negative = inhibition [6] 1.74% [at 8.47 µM]
